# PubChem BioAssay
# The source made the active and inactive calls.
# Tests used:
# [1] = system: Plasmodium falciparum Sir2 (PF13_0152, Sir2A); experiment: pfSir2 binders on small-molecule microarrays, primary screen, biochemical, small-molecule microarray, 635 nm fluorescence (AID 1098); conditions: small-molecule microarray binding, fluorescence 635 nm; higher = more signal;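 note: score merges spot fluorescence intensity with its signal-to-noise ratio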
# [2] = small-molecule microarray binders of probe aDKK1, primary screen, biochemical, biotinylated probe, 635/667 nm fluorescence (AID 1099); conditions: higher = more signal;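 note: score merges 667nm spot fluorescence with signal to noise across triplicate slides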
# [3] = small-molecule microarray binders of probe aCHRDL2, primary screen, biochemical, biotinylated probe, 635/667 nm fluorescence (AID 1100); conditions: higher = more signal
# [4] = splicing luciferase reporter signal modulators, primary screen, spliceosome inhibition project, cell-based, HEK293, splice +/- reporter (AID 1101); conditions: luminescence, 24 h, higher = more signal, called active from +8 up or from −8 down;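 note: HEK293 cells carrying a splicing-competent luciferase reporter gene; test concentration not given here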
# [5] = molecular target: Fibroblast growth factor 10 (Homo sapiens) (UniProt O15520); experiment: FGF10 binders on small-molecule microarrays, primary screen, biochemical, small-molecule microarray, 635 nm fluorescence (AID 1102); conditions: FGF10 binding, fluorescence 635 nm, higher = more signal
# [6] = system: glycogen synthase kinase-3 (GSK3A per assay name; protocol says GSK3B); experiment: GSK3 binders on small-molecule microarrays, primary screen, biochemical, small-molecule microarray, 635 nm fluorescence, GSK3A (AID 1103); conditions: small-molecule microarray binding, fluorescence 635 nm; higher = more signal; note: the record names both GSK3A and GSK3B
# [7] = molecular target: Epidermal growth factor receptor (Homo sapiens) (UniProt P00533); experiment: EGFR binders on small-molecule microarrays, primary screen, biochemical, small-molecule microarray, 635 nm fluorescence (AID 1104); conditions: EGFR binding, higher = more signal;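 note: score merges 667 nm emission intensity with spot signal to noise over triplicate slides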
# [8] = molecular target: Follistatin-related protein 3 (Homo sapiens) (UniProt O95633); experiment: FSTL3 binders on small-molecule microarrays, primary screen, biochemical, small-molecule microarray, 635 nm fluorescence (AID 1105); conditions: FSTL3 binding, higher = more signal;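 note: score merges emission near 667 nm and signal to noise per printed spot across three slides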
# [9] = molecular target: Dickkopf-related protein 1 (Homo sapiens) (UniProt O94907); experiment: DKK1 binders on small-molecule microarrays, primary screen, biochemical, small-molecule microarray, 635 nm fluorescence scan (AID 1106); conditions: DKK1 binding, higher = more signal;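 note: score merges emission near 667 nm with signal to noise over three replicate slides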
# [10] = system: Inhibin beta A chain (activin A); experiment: INHBA (activin A) binders on microarrays, primary screen, biochemical, small-molecule microarray, 635 nm fluorescence scan (AID 1107); conditions: small-molecule microarray binding, higher = more signal;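 note: mouse activin A protein probed at 4.33 µg/mL on printed slides; score merges bound-protein fluorescence near 667 nm with spot signal-to-noise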
# [11] = system: Human papillomavirus type 1a protein E7 (residues 44-93); experiment: HPV1a E7 fragment binders on microarrays, primary screen, biochemical, small-molecule microarray, residues 44-93, 635 nm fluorescence (AID 1108); conditions: small-molecule microarray binding, fluorescence 635 nm; higher = more signal;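 note: E7 fragment applied at 1 µg/mL in TBST for 1 h at 4 C; score combines spot fluorescence with its signal to noise ratio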
# [12] = modulators of HCV replicon luciferase signal, primary screen, HCV replication inhibitor project, Huh7 cells, luciferase reporter (AID 1109); conditions: 48 h, higher = more signal;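 note: huh7 hepatoma cells harbouring a luciferase neomycin HCV replicon reporter; luciferase luminescence as measure of HCV replicon replication; test concentration not given here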
# [13] = molecular target: Left-right determination factor 2 (Homo sapiens) (UniProt O00292); experiment: LEFTY2 binders on small-molecule microarrays, primary screen, biochemical, small-molecule microarray, 635 nm fluorescence scan (AID 1110); conditions: LEFTY2 binding, higher = more signal
# [14] = molecular target: Calmodulin-1 (Homo sapiens) (UniProt P0DP23); experiment: CALM1 binders on microarrays, EGTA buffer, profiling panel, biochemical, small-molecule microarray, Cy5-labelled CALM1 (AID 1111); conditions: Cy5-CALM1 binding fluorescence, higher = more signal;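 note: labelled calmodulin applied in Tris saline Tween buffer holding calcium plus EGTA and DTT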
# [15] = molecular target: Calmodulin-1 (Homo sapiens) (UniProt P0DP23); experiment: calcium-bound CALM1 binders on microarrays, profiling panel, artefact control for SMM control-protein annotation, biochemical, small-molecule microarray, Cy5-labelled CALM1, plus calcium (AID 1112); conditions: Cy5-CALM1 binding fluorescence, higher = more signal;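 note: score merges spot fluorescence with signal to noise from triplicate slides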
# [16] = small-molecule microarray binders of probe aWnt5a, primary screen, biochemical, biotinylated probe, 635/667 nm fluorescence (AID 1113); conditions: higher = more signal;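 note: score merges 667 nm fluorescence intensity with signal-to-noise per printed feature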
# [17] = small-molecule microarray binders of probe aShh, primary screen, biochemical, biotinylated probe, 635/667 nm fluorescence (AID 1114); conditions: higher = more signal;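 note: probe is biotin-labelled aShh protein from a stem cell growth factor screen; measures binding of labelled protein to compounds printed on the slide; score merges feature fluorescence at 667 nm with signal-to-noise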
# [18] = small-molecule microarray binders of probe aNog, primary screen, biochemical, biotinylated probe, 635/667 nm fluorescence (AID 1115); conditions: higher = more signal;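 note: probe is biotinylated aNog protein used at 0.15 µg/mL for 1 h at 4 C; z-score combines 667 nm fluorescence of each spot with its signal to noise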
# [19] = molecular target: Torsin-1A-interacting protein 1 (Homo sapiens) (UniProt Q5JTV8); experiment: LAP1 binders from COS7 cell lysate, primary screen, small-molecule microarray, 635/667 nm fluorescence (AID 1116); conditions: COS7-hLAP1 lysate binding, 635 nm fluorescence, higher = more signal
# [20] = molecular target: Alpha-bungarotoxin (Bungarus multicinctus) (UniProt P60615); experiment: alpha-bungarotoxin binders on microarray, profiling panel, artefact control for SMM control protein annotation, biochemical, small-molecule microarray, Alexa647 label, 635/667 nm fluorescence (AID 1117); conditions: alpha-BTX-A647 binding fluorescence, higher = more signal
# Sequence of Alpha-bungarotoxin (Bungarus multicinctus) (P60615 whole entry, looked up): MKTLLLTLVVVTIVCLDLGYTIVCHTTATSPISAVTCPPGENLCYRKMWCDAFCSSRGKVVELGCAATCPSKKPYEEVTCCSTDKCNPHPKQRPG
# Sequence of Left-right determination factor 2 (Homo sapiens) (O00292 whole entry, looked up): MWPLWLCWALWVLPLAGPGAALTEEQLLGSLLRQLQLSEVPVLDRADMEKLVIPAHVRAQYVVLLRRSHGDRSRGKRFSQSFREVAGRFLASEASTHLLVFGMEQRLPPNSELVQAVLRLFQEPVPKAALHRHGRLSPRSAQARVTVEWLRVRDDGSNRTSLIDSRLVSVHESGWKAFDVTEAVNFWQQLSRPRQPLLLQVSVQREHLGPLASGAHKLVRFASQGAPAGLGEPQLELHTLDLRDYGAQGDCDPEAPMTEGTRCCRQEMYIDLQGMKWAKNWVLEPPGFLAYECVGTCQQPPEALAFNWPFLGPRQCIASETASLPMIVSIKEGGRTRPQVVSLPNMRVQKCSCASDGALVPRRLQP
# Sequence of Fibroblast growth factor 10 (Homo sapiens) (O15520 whole entry, looked up): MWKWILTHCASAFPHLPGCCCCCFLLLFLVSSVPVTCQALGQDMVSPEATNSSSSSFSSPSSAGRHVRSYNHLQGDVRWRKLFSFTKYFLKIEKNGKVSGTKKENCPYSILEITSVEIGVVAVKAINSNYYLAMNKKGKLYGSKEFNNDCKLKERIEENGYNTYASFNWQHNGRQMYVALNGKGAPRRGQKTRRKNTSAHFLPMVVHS
# Sequence of Dickkopf-related protein 1 (Homo sapiens) (O94907 whole entry, looked up): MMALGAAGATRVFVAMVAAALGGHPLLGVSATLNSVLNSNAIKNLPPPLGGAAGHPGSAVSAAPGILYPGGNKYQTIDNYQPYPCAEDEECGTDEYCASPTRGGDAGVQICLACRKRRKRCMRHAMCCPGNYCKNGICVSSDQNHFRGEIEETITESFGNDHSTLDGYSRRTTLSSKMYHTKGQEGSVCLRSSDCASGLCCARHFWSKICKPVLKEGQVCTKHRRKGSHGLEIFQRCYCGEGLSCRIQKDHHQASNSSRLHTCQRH
# Sequence of Follistatin-related protein 3 (Homo sapiens) (O95633 whole entry, looked up): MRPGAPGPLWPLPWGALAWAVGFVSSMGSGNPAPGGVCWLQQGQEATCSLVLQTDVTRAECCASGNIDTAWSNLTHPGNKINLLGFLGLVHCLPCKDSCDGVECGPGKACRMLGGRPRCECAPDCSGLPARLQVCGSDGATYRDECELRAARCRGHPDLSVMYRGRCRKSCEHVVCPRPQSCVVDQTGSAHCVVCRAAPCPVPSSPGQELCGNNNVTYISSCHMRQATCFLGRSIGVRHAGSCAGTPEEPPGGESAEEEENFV
# Sequence of Torsin-1A-interacting protein 1 (Homo sapiens) (Q5JTV8 whole entry, looked up): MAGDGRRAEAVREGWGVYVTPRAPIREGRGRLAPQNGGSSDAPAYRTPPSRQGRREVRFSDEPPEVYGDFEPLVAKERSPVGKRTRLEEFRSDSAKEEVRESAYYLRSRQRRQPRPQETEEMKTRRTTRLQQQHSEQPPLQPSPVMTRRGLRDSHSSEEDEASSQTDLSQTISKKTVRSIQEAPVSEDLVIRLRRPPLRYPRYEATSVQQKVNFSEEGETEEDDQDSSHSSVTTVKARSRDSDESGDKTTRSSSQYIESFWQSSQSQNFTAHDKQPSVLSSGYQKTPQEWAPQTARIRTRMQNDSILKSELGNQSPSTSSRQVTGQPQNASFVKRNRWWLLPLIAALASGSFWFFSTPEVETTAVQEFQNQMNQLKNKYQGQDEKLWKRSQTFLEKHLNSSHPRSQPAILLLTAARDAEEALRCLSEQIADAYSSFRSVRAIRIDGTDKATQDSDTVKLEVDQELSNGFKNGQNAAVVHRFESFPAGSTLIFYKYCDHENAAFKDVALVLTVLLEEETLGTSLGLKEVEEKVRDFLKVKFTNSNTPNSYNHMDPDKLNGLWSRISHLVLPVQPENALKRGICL
# Sequence of Epidermal growth factor receptor (Homo sapiens) (P00533 whole entry, looked up): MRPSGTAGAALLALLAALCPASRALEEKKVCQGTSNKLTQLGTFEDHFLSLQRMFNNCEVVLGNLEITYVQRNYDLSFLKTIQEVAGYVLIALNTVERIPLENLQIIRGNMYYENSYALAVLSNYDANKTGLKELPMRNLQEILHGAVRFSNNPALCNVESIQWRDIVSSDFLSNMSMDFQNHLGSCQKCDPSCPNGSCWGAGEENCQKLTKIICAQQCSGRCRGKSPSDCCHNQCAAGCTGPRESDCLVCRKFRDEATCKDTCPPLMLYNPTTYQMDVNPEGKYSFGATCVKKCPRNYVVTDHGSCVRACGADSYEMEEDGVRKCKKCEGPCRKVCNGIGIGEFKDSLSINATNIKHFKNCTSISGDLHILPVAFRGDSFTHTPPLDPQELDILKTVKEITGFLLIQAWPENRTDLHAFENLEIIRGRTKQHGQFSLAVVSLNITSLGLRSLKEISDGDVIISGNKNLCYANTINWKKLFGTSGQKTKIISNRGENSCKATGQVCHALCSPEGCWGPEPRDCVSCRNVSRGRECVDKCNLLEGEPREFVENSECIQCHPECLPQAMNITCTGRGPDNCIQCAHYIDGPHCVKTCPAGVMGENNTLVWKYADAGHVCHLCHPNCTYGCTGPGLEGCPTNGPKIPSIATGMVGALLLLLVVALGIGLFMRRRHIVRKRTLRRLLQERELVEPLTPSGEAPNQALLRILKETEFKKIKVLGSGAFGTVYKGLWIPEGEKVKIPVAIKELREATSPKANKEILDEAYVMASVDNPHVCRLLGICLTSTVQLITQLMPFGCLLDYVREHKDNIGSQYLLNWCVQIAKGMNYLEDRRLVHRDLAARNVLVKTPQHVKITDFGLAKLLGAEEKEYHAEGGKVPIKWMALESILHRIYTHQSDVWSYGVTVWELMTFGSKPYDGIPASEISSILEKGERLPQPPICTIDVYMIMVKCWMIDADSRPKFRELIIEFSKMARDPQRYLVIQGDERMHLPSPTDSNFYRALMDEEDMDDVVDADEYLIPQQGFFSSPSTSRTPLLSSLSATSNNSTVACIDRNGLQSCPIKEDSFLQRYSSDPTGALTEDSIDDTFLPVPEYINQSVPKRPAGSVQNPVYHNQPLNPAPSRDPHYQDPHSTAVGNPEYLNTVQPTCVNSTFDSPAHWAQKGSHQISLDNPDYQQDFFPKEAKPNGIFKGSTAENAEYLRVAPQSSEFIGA
SMILES,composite z-score [1],composite z-score [2],composite z-score [3],z-score [4],composite z-score [5],composite z-score [6],composite z-score [7],composite z-score [8],composite z-score [9],composite z-score [10],composite z-score [11],z-score [12],composite z-score [13],composite z-score [14],composite z-score [15],composite z-score [16],composite z-score [17],composite z-score [18],composite z-score [19],composite z-score [20]
C=CC[C@@H]1C=C[C@H](ON=C(C)CCN2CCCc3nc(C)c(C)cc32)[C@@H](CO)O1,1.14,0.381,0.331,0.0487 (inactive),1.01,1.15,0.759,1.47,1.32,2.04,0.298,-0.839,1.14,-0.0351,-1.43,0.264,0.586,0.525,1.83,0.366
COC(=O)CC=C[C@@H](C)[C@@H](C=NOC[C@@H](O)COCc1ccco1)OC,1.05,-0.589,-1.34,-0.485 (inactive),-0.469,0.149,-0.446,-0.0313,1.15,0.533,0.134,0.674,0.999,-0.809,-2.21,-0.172,-0.243,-0.353,0.329,-0.741
COc1ccc(O[C@H]2C=C[C@@H](c3ccccc3)O[C@@H]2CON=C(C)CCN2CCCc3nc(C)c(C)cc32)cc1,0.625,-0.325,-0.156,-0.204 (inactive),0.735,0.73,0.227,0.616,0.552,0.917,1.09,-2.04,0.597,0.284,-0.425,-0.0869,-0.0769,-0.158,0.358,0.651
COc1cccc([C@H](O)Cn2cc(-c3ccc(CON=C(C)C)cc3)nn2)c1,-0.548,-0.122,-0.0514,0.62 (inactive),0.155,-0.559,-0.392,-0.549,-0.115,0.575,-1.42,-0.657,0.323,-0.851,-0.679,0.123,-0.229,-0.172,0.56,-0.713
CC(C)CON=C1C[C@@H](O)[C@@H](O)[C@@H]2[C@@H]3C(=O)N(Cc4ccc5c(c4)OCO5)C(=O)[C@@H]3CC[C@@H]12,0.409,-0.218,-0.208,0.0483 (inactive),0.0677,-0.315,-0.203,-0.0661,-0.337,-0.0043,0.44,0.081,-0.119,0.349,-0.311,-0.0279,-0.0769,-0.103,0.086,0.748
O=C1[C@H]2[C@H]3[C@H](O)[C@H](O)CC(=NO[C@@H]4O[C@H](CO)[C@@H](O)[C@H](O)[C@H]4O)[C@@H]3CC[C@H]2C(=O)N1C1CCCCC1,0.203,-0.275,-0.458,-0.155 (inactive),0.57,0.607,0.46,0.542,0.353,-0.224,0.578,-0.0851,0.616,0.159,-0.616,0.0101,-0.0593,-0.198,0.0912,0.0069
CO[C@H]1COC(=O)CC=C[C@H](C)[C@H](OC)COC(=O)[C@@H](C)NC(=O)CC=C[C@@H]1C,1.65,-0.407,-1.19,-0.59 (inactive),0.777,0.507,0.383,1.36,1.56,1.64,-2.87,-2.14,0.953,-0.735,-1.49,-0.101,-0.0681,-0.21,0.229,-0.32
CC(C)[C@@H](OCc1ccccc1)[C@H](C)C=NO[C@@H](C)c1cn([C@H](CO)Cc2ccccc2)nn1,0.38,-0.215,-0.357,0.357 (inactive),-0.045,0.148,-0.0006,0.105,-0.477,-0.245,0.402,-1.87,0.277,-0.38,-0.281,-0.135,-0.273,0.0715,0.217,-0.0804
CO[C@H]1COC(=O)[C@H](CCSC)NC(=O)CC=C[C@@H](C)[C@H](OC)COC(=O)[C@@H](OCc2ccccc2)C=C[C@@H]1C,0.988,-0.488,-0.513,0.45 (inactive),0.605,0.751,0.975,0.922,1.38,0.824,0.176,-1.4,0.753,-0.841,-1.69,-0.159,-0.221,-0.483,0.0829,-0.531
COC(=O)CC=C[C@@H](C)[C@@H](C=NOC(C)CN1CCCCc2nc(C)c(C)cc21)NS(=O)(=O)c1ccc(C)cc1 (stereo not given in full),0.361,-0.0704,0.0097,-0.182 (inactive),-0.129,0.165,1,0.437,0.846,1.15,0.241,0.0814,0.614,-0.344,-1.27,-0.158,0.0144,0.0567,0.0017,0.363
O=C1[C@H]2CCn3c(=O)n(Cc4cc5c(cc4Cl)OCO5)c(=O)n3[C@H]2[C@H](O)[C@@H]2O[C@H]12,0.652,-0.374,-0.604,0.726 (inactive),-0.41,-0.734,0.413,-0.0989,0.552,0.73,-0.552,-1.94,0.269,-0.806,-0.697,-0.295,-0.237,-0.492,0.054,0.389
